Reference: PubChem BioAssay (NCI)
About 83,000 compounds went through this panel and 20% of them were active in at least one assay; those are over-represented in the sample as a whole.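 48-hour exposure, single concentration, 96-well plates; percent growth endpoint where 0 means no net growth. Active: below 10.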 Unmarked numbers belong to inactive results. Active and inactive are the calls of the source.

What follows are compounds tested on NCI-H522 lung (assay: NCI-60 one-dose screen, 48 h (100 = growth as untreated, 0 = no growth, -100 = all killed)). Details: 10 µM unless noted.
Protocol: Growth inhibition of the NCI-H522 human Non-Small Cell Lung tumor cell line is measured as a screen for anti-cancer activity. Cells are grown in 96 well plates and exposed to the test compound for 48 hours. Compounds are tested at a single concentration, which is 10^-5 M for most compounds. The reported endpoint is percent growth (GI% or GIPRCNT), where numbers from 0 - 100% represent growth inhibition, and numbers from -100% - 0 represent cell death. For example, a value of 40 represents 60% growth inhibition. A value of 0 means no net growth occurred over the course of the experiment. A value of -40 indicates 40% of cells at the beginning of the experiment died by the end of the experiment. A value of -100 means all cells are dead at the end of the experiment.
NCI-60 Human Tumor Cell Lines Screen was performed using the standard one-dose NCI protocol, which is described in more detail at https://dtp.cancer.gov/discovery_development/nci-60/default.htm.
Compounds with GIPRCNT values below 10 were considered active. Activity score was based on GIPRCNT using the following formula: […]
Score is 0 for GIPRCNT values of 100 or above, 50 for GIPRCNT values of 0, and 100 for GIPRCNT values of -100.

SMILES | growth
C[C@H]1[C@H](C)CC[C@]2(C(=O)N3CCN(C)CC3)CC[C@]3(C)C(=CC[C@@H]4[C@@]5(C)C/C(=C/c6ccco6)C(=O)C(C)(C)[C@@H]5CC[C@]43C)[C@H]12 | 4.91% [100 µM] (active)
C#CCOc1ccc(C2=NN(CC3CC3)C3N=C(Cl)c4ncn(CC5CC5)c4N23)cc1OCC#C (stereo not given) | 60.6%
CCOC(=O)C(C(C)=O)c1nc2sc3cc(Cl)c(Cl)cc3n2c(=O)c1C#N (stereo not given) | 62.9%
Cc1ccc(NCCN2CCCCC2)c2c(=O)c3ccccc3sc12 | 2.96% (active)
CCOC(=O)C1=C(C(=O)c2ccc(Br)cc2)C(c2ccc(Br)cc2)NC(=S)N1 (stereo not given) | 95.9%
CCCCCCSc1ncnc2nc[nH]c12 | 86.3%
NC(=O)CC1C=CCC1 (stereo not given) | 97.9%
COc1ccc(-c2c(C)nn3c(NCCN4CCOCC4)cc(C)nc23)cc1OC | 106%
Cc1ccc(S(=O)(=O)N/N=C2\CC3CCC2(C)C3(C)C)cc1 (stereo not given) | 63.1%
C=C(C)[C@@H]1CC[C@]2(C(N)=O)CC[C@]3(C)[C@H](CC[C@@H]4[C@@]5(C)C/C(=C/c6cccnc6)[C@H](O)C(C)(C)[C@@H]5CC[C@]43C)[C@@H]12 | 8.63% [100 µM] (active)
Cc1ccc(S(=O)(=O)Nc2ccccc2)cc1N | 23.5%
COc1c(C(C)=O)c(OCCCCOc2c(C(C)=O)c(OC)c3ccoc3c2OC)c(OC)c2occc12 | -7.73% (active)
COc1ccc2nc3ccccc3c(NCCNCCO)c2c1 | -48.7% (active)
COc1cc(-c2cc(-c3ccc(Nc4ncnc5cc(Cl)ccc45)cc3)nc(N3CCCCC3)n2)cc(OC)c1OC | 75.3%
NNC(=O)c1ccc(C(=O)NN)cc1 | 101%
Nn1c(Nc2ccc(S(=O)(=O)Nc3ncccn3)cc2)nnc(/C=C/c2c(O)ccc3ccccc23)c1=O | 98.1%
CC(C)CCNCC(C)(C)O | 98.7%
CN(Cc1cccc(C(F)(F)F)c1)C(=O)[C@@H](CC(=O)N1CCC(N2CCCCC2)CC1)N1C(=O)[C@@H](N2C(=O)OC[C@@H]2c2ccccc2)[C@H]1/C=C/c1ccccc1 | 96.1%
COc1ccc(-c2ccc(NNC(=O)c3ccc(F)cc3)nn2)cc1OC | 72.8%
Nc1cc(C(=O)O)[nH]c(=S)n1 | 96.7%

SMILES | growth
N#C/C(=C(/O)CCCO)c1nc2ccccc2c(=O)[nH]1 | 95%
Cc1ccc(-n2nc3n(/c2=N\C(=O)NS(=O)(=O)c2ccc(C)cc2)CCN3C2=NCCN2)cc1 | 88.6%
Cc1c(Cn2cc(COc3ccc(Br)cc3)nn2)c(C)c(Cn2cc(COc3ccc(Br)cc3)nn2)c(C)c1Cn1cc(COc2ccc(Br)cc2)nn1 | -30.4% (active)
Cc1cccc(/C=C2\N=C(c3ccccc3)N(c3ccc(S(N)(=O)=O)cc3)C2=O)c1 | 82.5%
O=C(O)c1cc([N+](=O)[O-])ccc1Br | 97.3%
CCOc1ccc(/C=C(\C#N)c2cc3ccccc3[nH]2)cc1 | 32.8%
COc1ccc(N(c2nc(-c3ccc([N+](=O)[O-])cc3)cs2)C(C)C)cc1 | 67.8%
C[C@@H](NC(=O)[C@@H](CC(=O)N1CCC(N2CCCCC2)CC1)N1C(=O)[C@@H](N2C(=O)OC[C@@H]2c2ccccc2)[C@H]1/C=C/c1cccc(Cl)c1)c1ccccc1 | 64.2%
CCCSc1nc(N)nc2nc[nH]c12 | 88.4%
CCOC(=O)c1c[nH]c2cc(OCC3CC3)c(OCC3CC3)cc2c1=O | 95.5%
O=C1CC(C(F)(F)F)Cc2nc3ccc(Br)cc3cc21 (stereo not given) | 84.8%
CSc1nc2sc3cc(Cl)c(Cl)cc3n2c(=N)c1C#N | 89.4%
Cc1ccccc1-n1nnc(C(=O)Nc2nc3ccc(F)cc3s2)c1C | 66.4%
CCN(CC)CCS(=O)(=O)CCNc1ccnc2cc(Cl)ccc12 | -50.5% (active)
Cc1ccc(NC(=O)N[C@@H](Cc2cc(F)cc(F)c2)C(=O)N[C@@H]2C(=O)N3CCC[C@H]3C(=O)N3CCOC[C@H]3C(=O)N[C@@H](C)C(=O)N3C[C@H](C)C[C@H]3C(=O)O[C@H]2C)cc1 | 37.7%
CCCCOC(=O)c1cccc([N+](=O)[O-])c1 | 92.7%
COc1ccc2nc3cc(Cl)ccc3c(Nc3ccc(O)cc3)c2c1 | 72.5%
C=C(C)[C@@H]1CC[C@]2(C(=O)NCCCN)CC[C@]3(C)[C@H](CC[C@@H]4[C@@]5(C)CC[C@H](O)C(C)(C)[C@@H]5CC[C@]43C)[C@@H]12 | -17% [100 µM] (active)
CCCCCCNC(=O)Nc1ncnc2c1ncn2-c1ccccc1 | 82.5%
O=C(Nc1cccc(F)c1)c1cc(=O)[nH]c2cc(Br)ccc12 | 23.9%
